CIT2-GFP yeast: modulators of TOR pathway CIT2-GFP in S. cerevisiae; 320,000 tested, 0.065% active; S. cerevisiae CIT2-GFP strain, flow cytometry, 3 h; 100 means same as DMSO wells; AID 2029; GFP response vs DMSO, % at 10 µM;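 active = GFP response relative to DMSO above a set limit, near the screen mean plus 3 SD, cut at about 150% in these data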;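 note: ratio of well median GFP fluorescence to mean of DMSO wells on the plate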
AGP1 TOR yeast: yeast TOR pathway AGP1-GFP modulation. AID 2066. 320,000 tested, 0.02% active. GFP response vs DMSO, % at 10 µM. S. cerevisiae AGP1-GFP multiplex flow cytometry, 3 h; GFP as percent of DMSO wells;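 active = GFP response relative to DMSO above a set limit, near screen average plus 3 SD, cut at about 150% in these data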;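 note: median GFP channel fluorescence of the gated AGP1 strain per well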
LAP4-GFP MLPCN: yeast TOR pathway LAP4-GFP modulation; S. cerevisiae LAP4-GFP multiplex, flow cytometry GFP, 3 h; median GFP as percent of DMSO wells; GFP response vs DMSO, % at 10 µM; 320,000 tested, 0.34% active; AID 2023;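 active = GFP response vs DMSO above a set limit, about the screen mean plus 3 SD, cut at about 150% in these data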
RPL19A TOR yeast: yeast TOR pathway RPL19A-GFP modulation; S. cerevisiae RPL19A-GFP strain, flow cytometry, 3 h; active compounds read low; percent response vs DMSO, % at 10 µM; 330,000 tested, 0.3% active;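 active = percent response vs DMSO below 50%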;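 note: median channel GFP fluorescence of the barcoded RPL19A-GFP strain; lower means less RPL19A-GFP as with rapamycin TOR inhibition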
MEP2 TOR yeast: yeast TOR pathway MEP2-GFP modulation | S. cerevisiae MEP2-GFP strain, flow cytometry GFP, 3 h; 100% = DMSO control level | GFP response vs DMSO, % at 10 µM | 330,000 tested, 0.51% active;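 active = GFP response versus DMSO above a set limit, roughly screen mean plus 3 SD, cut at about 180% in these data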;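 note: median GFP fluorescence of the barcode-gated MEP2-GFP cells per well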
LAP4 cherry2: yeast LAP4-GFP modulation, second cherry pick. shares compounds with LAP4-GFP MLPCN. S. cerevisiae LAP4-GFP strain, flow cytometry GFP, 3 h. GFP response vs DMSO, % at 10 µM. 590 tested, 20% active;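 active = GFP signal as percent of the solvent control above about 150%, meaning raised reporter expression, limit read from the data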
MEP2-GFP pick2: yeast MEP2-GFP modulation, second cherry pick; 590 tested, 10% active; GFP response vs DMSO, % at 10 µM; S. cerevisiae MEP2-GFP strain, flow cytometry GFP, 3 h; AID 2622; shares compounds with LAP4-GFP MLPCN;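 active = GFP signal above 150% of the solvent control wells, that is a rise of more than half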;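 note: median channel GFP fluorescence of all gated yeast cells per well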
RPL19A GFP CP2: yeast RPL19A-GFP TOR reporter modulation, second cherry pick. 590 tested, 3% active. GFP response vs DMSO, % at 10 µM. shares compounds with LAP4-GFP MLPCN. S. cerevisiae RPL19A-GFP strain, flow cytometry GFP, 3 h; active compounds read low; 100% means same as DMSO wells;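 active = under 65% GFP response relative to DMSO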;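 note: median GFP channel fluorescence per well over the all cells gate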
CIT2-GFP pick2: yeast CIT2-GFP TOR reporter modulation, second cherry pick. shares compounds with LAP4-GFP MLPCN. GFP response vs DMSO, % at 10 µM. S. cerevisiae CIT2-GFP strain, flow cytometry GFP, 3 h; DMSO control wells read 100%. AID 2624. 590 tested, 8% active;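 active = GFP response vs DMSO above about 150%, limit read from the data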;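 note: median green fluorescence per well over all gated yeast cells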
AGP1 GFP CP2: second confirmation of modulators of TOR reporter AGP1-GFP in yeast | shares compounds with LAP4-GFP MLPCN | S. cerevisiae AGP1-GFP strain, flow cytometry GFP, 3 h | percent response vs DMSO, % at 10 µM | 590 tested, under 10 active | AID 2643;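 active = over 150 percent of DMSO response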;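 note: median GFP channel fluorescence over all cells without mother daughter split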
s288c autofluor: counter-screen for compound autofluorescence in yeast s288c cells | 610 tested, under 10 active | S. cerevisiae s288c, 520 nm autofluorescence, flow cytometry, 3 h; active compounds read high; zero means same as solvent-only cells | fluorescence change (kMESF span) at 33 µM | shares compounds with LAP4-GFP MLPCN;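 active = fluorescence span over the dose series, or activity score, above about 33, limit read from the data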
Of the large screens only hits and unclear results are named; the others gave an inactive call (follow-up assays come after a bar, where shown). The list is not random: actives were taken first. Their share in the collection is about 0.89%.

COc1ccc(Cl)cc1C(Nc1cccnc1)c1ccc2cccnc2c1O (stereo not given)	LAP4-GFP MLPCN 191.7 | s288c autofluor inactive
C#CCOCCOCCOCCNc1nc(N2CCN(C(=O)CCCCCCCCCCNC(=O)[C@@H](CCC(=O)O)n3cc(CCCCCN)nn3)CC2)nc(N2CCN(C(=O)CCCCCCCCCCNC(=O)[C@H](CCCCN)n3cc(C[C@@H](C)CC)nn3)CC2)n1	LAP4-GFP MLPCN 198 | LAP4 cherry2 inactive | MEP2-GFP pick2 176 | RPL19A GFP CP2 inactive | CIT2-GFP pick2 inactive | AGP1 GFP CP2 inactive | s288c autofluor inactive
N#C/C(=C\c1ccccn1)c1nc2ccccc2s1	AGP1 TOR yeast 166, LAP4-GFP MLPCN 634, MEP2 TOR yeast 752 (no result: CIT2-GFP yeast) | s288c autofluor 33
O=C(NOC(=O)c1ccccc1)c1ccccc1	LAP4-GFP MLPCN 164 | s288c autofluor inactive
O=C(O)c1cccc(CN2C(=O)S/C(=C/c3cccc([N+](=O)[O-])c3)C2=O)c1	none | LAP4 cherry2 inactive | MEP2-GFP pick2 inactive | RPL19A GFP CP2 inactive | CIT2-GFP pick2 inactive | AGP1 GFP CP2 inactive
Cc1c(OCC(F)(F)F)ccnc1CS(=O)c1nc2ccccc2[nH]1 (stereo not given)	LAP4-GFP MLPCN 158 | LAP4 cherry2 inactive | MEP2-GFP pick2 inactive | RPL19A GFP CP2 inactive | CIT2-GFP pick2 inactive | AGP1 GFP CP2 inactive
O=C(COC(=O)/C=C/c1cccc(F)c1)NC(=O)NC1CCCC1	LAP4-GFP MLPCN 164 | LAP4 cherry2 inactive | MEP2-GFP pick2 inactive | RPL19A GFP CP2 inactive | CIT2-GFP pick2 inactive | AGP1 GFP CP2 inactive
CCCCOc1ccc(C(=O)N(Cc2ccco2)C2CCS(=O)(=O)C2)cc1 (stereo not given)	none
CN(C)c1nc(C#N)nc(N(C)C)n1	none
CCCOc1ccc(C(=O)NNC(=S)NC(=O)c2ccco2)cc1	LAP4-GFP MLPCN 154 | s288c autofluor inactive
Cc1ccc(CN2C(=O)[C@@H]3Cc4c([nH]c5ccccc45)C(C)(C)N3C2=O)cc1	none
COc1ccc(NS(=O)(=O)c2cccc(NC(=O)NCCCl)c2)cc1	none
